Screening results deposited in PubChem BioAssay by National Center for Advancing Translational Sciences (NCATS).
An excerpt weighted towards active compounds, which were near 19% of everything screened.
HT1080 IDH1KD tx: toxicity to HT-1080 IDH1 knockdown cells (counter line); 360,000 tested, 2% active; HT-1080 IDH1 knockdown viability, ATP luminescence, 48 h; AID 686971; Potency, µM (series often up to 46.1 µM), inactives show top-dose activity, negative = toxicity, usual class: cytotoxic;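 note: potency is the fitted concentration of half-maximal effect; 0% = DMSO wells and -100% = cell-free medium wells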
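CellTiter-Glo luminescence after 48 h compound exposure at 37 degrees C of IDH1-knockdown HT-1080 cells in 5% FBS RPMI. %Activity scaled between DMSO wells and cell-free media wells, with curves fitted and assigned curve classes.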
TDP1 cell noCPT: qHTS for Inhibitors of human tyrosyl-DNA phosphodiesterase 1 (TDP1): qHTS in cells in absence of CPT | DT40 Tdp1-/- hTDP1 cells, no CPT, ATP luminescence, 48 h | Potency, µM (highest dose often 46.2 µM), for inactives: at the highest dose activity change, negative = growth inhibition, actives largely listed as inhibitors | 420,000 tested, 15% active | AID 686978, 2013; note: potency is the fitted concentration of half-maximal effect; nearly all actives have a fitted effect of over 55% in size
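No-CPT arm: Tdp1-/-;hTDP1 DT40 cells (400/well) plus compounds, incubated ≥48 hr at 37 °C. Readout CellTiter-Glo luminescence.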
DT40 TDP1 CPT: growth inhibition of DT40 Tdp1-/-;hTDP1 cells with camptothecin (screen for TDP1 inhibitors); chicken DT40 Tdp1-/-;hTDP1 cells + 20 nM CPT, ATP luminescence, 48 h; Potency, µM (series often up to 46.2 µM), without a hit: at the highest dose activity change, negative = growth inhibition, most hits filed as inhibitors; 420,000 tested, 12% active; note: potency is the fitted concentration of half-maximal effect; nearly all actives have a fitted effect of over 55% in size
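Chicken DT40 Tdp1-/- cells complemented with human TDP1, 400 cells/well, exposed to compounds plus 20 nM camptothecin for at least 48 h at 37 C; viability read as ATP content by CellTiter-Glo luminescence.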
IL-1B inflam inh: inhibitors of inflammasome signaling (IL-1 beta secretion). THP-1 LPS/ATP IL-1B secretion, AlphaLISA, 16 h; hits give low values. activity change, % at 57.5 µM. 360,000 tested, 4.7% active; in the data active = activity change below about -50%; inconclusive = mostly about -30% to -49%
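THP-1 cells pretreated 1 hr with compounds (up to 57.5 uM final), then stimulated with LPS (250 ng/mL final) plus ATP (1.25 mM final); secreted IL-1B measured by AlphaLISA after 16 hr, decreased signal indicating inhibition.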
HT1080-NT tox: kills 2HG-producing HT-1080-NT fibrosarcoma cells; HT-1080-NT fibrosarcoma viability, CellTiter-Glo ATP luminescence, 48 h; Potency, µM (top dose mostly 46.1 µM), without a hit: at the highest dose activity, negative = less viability, most hits filed as cytotoxic; 360,000 tested, 1.6% active; AID 686970;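 note: NT is the 2HG producing partner of a matched IDH1 knockdown line; potency is the fitted concentration of half-maximal effect; 0% = DMSO-treated cells and -100% = media-only wells without cells; nearly all actives have a fitted effect of over 55% in size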
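Viability by CellTiter-Glo luminescence after 48 h compound exposure at 37C of HT-1080-NT cells (750/well, RPMI, 5% FBS). % activity scaled between DMSO wells and medium-only wells, then curve-fitted and categorized by curve class.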
* = called active by the depositor. Unless noted, calls come from the whole dose curve; as a rule, active = well fitted curve in the direction sought with a large enough effect; inconclusive = small, poorly fitted or top-dose-only effect, or another doubt; inactive = no such curve, though single readings can be large; an effect the other way counts as inactive or inconclusive. Unless noted, % is set by controls: 0 for no effect and ±100 for the full control effect.

For O=S(=O)(c1ccc2c(c1)CCN2)N1CCCCCC1 the results were TDP1 cell noCPT -11.0% and DT40 TDP1 CPT -6.5%.
CCC1(CCC(C)C)SC(N)=NC1=O (configuration not stated) was read as HT1080 IDH1KD tx 0.7%, TDP1 cell noCPT 2.5%, DT40 TDP1 CPT 1.7%, IL-1B inflam inh -5.0 and HT1080-NT tox 0.3%.
For C/C=C/COC(=O)c1[nH]c2c(c1C)C(=O)CC(c1ccco1)C2 (configuration not stated) the results were HT1080 IDH1KD tx 0.651µM*, TDP1 cell noCPT 0.206µM*, DT40 TDP1 CPT 0.291µM*, IL-1B inflam inh 65.1 and HT1080-NT tox 1.03µM*.
O=C(CSc1nc2ccc(NC(=O)c3ccccc3C(=O)O)cc2s1)Nc1c(Cl)cccc1Cl was read as HT1080 IDH1KD tx 7.8%, TDP1 cell noCPT 5.8%, DT40 TDP1 CPT 1.6%, IL-1B inflam inh 23.8 and HT1080-NT tox 1.0%.
`CN(C)C(=O)[C@@H]1C[C@@H](Sc2nc3ccccc3[nH]2)CN1Cc1ccnc2ccccc12` gave TDP1 cell noCPT 14.6µM* and DT40 TDP1 CPT 16.4µM*.
Screening Cc1nc2c3cc(F)ccc3n(Cc3ccc(F)cc3)c2s1 returned HT1080 IDH1KD tx inconclusive, TDP1 cell noCPT 8.2µM*, DT40 TDP1 CPT inconclusive, IL-1B inflam inh 99.9 and HT1080-NT tox -27.2%.
Screening COc1ccc2c(c1)CC(NC(=O)Nc1ccc(NC(C)=O)cc1)CO2 (configuration not stated) returned TDP1 cell noCPT -6.6% and DT40 TDP1 CPT -4.7%.
Screening Cc1cc2cc(C(c3nnnn3Cc3ccco3)N3CCc4ccccc4C3)c(=O)[nH]c2cc1C (configuration not stated) returned HT1080 IDH1KD tx inconclusive, TDP1 cell noCPT 23.1µM*, DT40 TDP1 CPT inconclusive, IL-1B inflam inh -57.7* and HT1080-NT tox inconclusive.
Screening COc1cccc(CNC(=O)CN2C(=O)CCn3nc(-c4cn(C)c5ccccc45)cc32)c1OC returned TDP1 cell noCPT 4.2% and DT40 TDP1 CPT -1.3%.
`Cc1nc2c(sc3nc4c(cc32)COC(C)(C)C4)c(=O)n1CC(=O)NCc1ccco1` gave HT1080 IDH1KD tx inconclusive, TDP1 cell noCPT 4.11µM*, DT40 TDP1 CPT 3.26µM*, IL-1B inflam inh 62.5 and HT1080-NT tox 7.08µM*.
`CCCCN(Cc1ccco1)C(=O)C1CCCN(c2ncnc3c2nc2n3CCCCC2)C1` (configuration not stated) gave HT1080 IDH1KD tx inconclusive, TDP1 cell noCPT 14.6µM*, DT40 TDP1 CPT 16.4µM*, IL-1B inflam inh -13.4 and HT1080-NT tox inconclusive.
For N#Cc1ccccc1NC(=O)CSc1nnc(-c2ccncc2)o1 the results were HT1080 IDH1KD tx 9.3%, TDP1 cell noCPT -13.9%, DT40 TDP1 CPT 0.9%, IL-1B inflam inh 0.0 and HT1080-NT tox 11.7%.
CCCN(Cc1nc2cc(Cl)ccc2c(=O)[nH]1)C(=O)c1ccc(S(=O)(=O)N2CCCC2)cc1 was read as HT1080 IDH1KD tx -2.6%, TDP1 cell noCPT 20.6µM*, DT40 TDP1 CPT inconclusive, IL-1B inflam inh -20.3 and HT1080-NT tox -16.3%.
Screening CC(NC(c1ccccc1)c1ccccc1)C(=O)N1CCCc2ccccc21 (configuration not stated) returned HT1080 IDH1KD tx -16.4%, TDP1 cell noCPT 10.3µM*, DT40 TDP1 CPT 11.6µM*, IL-1B inflam inh -5.3 and HT1080-NT tox -17.4%.
Screening COc1cccc(CCNC(=O)CCc2nnc(-c3cc(C)oc3C)o2)c1 returned HT1080 IDH1KD tx 5.4%, TDP1 cell noCPT 1.6%, DT40 TDP1 CPT -20.3%, IL-1B inflam inh 6.0 and HT1080-NT tox 17.4%.
COc1cc(CNC(C)C23CC4CC(CC(C4)C2)C3)cc(OC)c1OC (configuration not stated) was read as HT1080 IDH1KD tx -8.7%, TDP1 cell noCPT inconclusive, DT40 TDP1 CPT inconclusive, IL-1B inflam inh -19.7 and HT1080-NT tox -16.7%.
For Cc1cccc(NC(=O)CCN2CCN(c3ccccc3F)CC2)c1 the results were TDP1 cell noCPT inconclusive and DT40 TDP1 CPT -28.6%.
